Measured values from the supplement of paper PMC10732440.
± gives the standard deviation of the averaged measurements.

tested on: Caenorhabditis elegans N2 infected with Nematocida parisii ERTm1; test: progeny production relative to DMSO uninfected control; higher = more progeny despite microsporidia infection (inhibition of infection with low host toxicity); conditions: infection time 6 days; 40 µM
Method in brief: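 Wild-type C. elegans L1 larvae, synchronised by bleaching, were added at 100 per well to 96-well plates containing K-medium, E. coli OP50 and 15,000 N. parisii spores/μL, and compound was pinned in to 100 μM or 40 μM in 1% DMSO. The plates were shaken at 21°C for 6 days, after which worms were stained with Rose Bengal, scanned on a flatbed scanner and counted using WorMachine. Each compound and dose was run three times. Progeny production is expressed as a percentage of wells with vehicle but no spores, averaged over the replicates.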

Structure (SMILES) | progeny production [%]
C[C@H](NC(CC(=O)c1ccccc1C(F)(F)F)C(=O)O)c1ccccc1 (some centres not stated) | 8 ± 6.4
CC(C)Nc1nc2cc(Cl)c(Cl)cc2n1[C@H]1O[C@@H](CO)[C@H](O)[C@@H]1O | 3.85 ± 0.59
CC[C@@H]1C(=O)OC[C@@H]1Cc1cncn1C | 4.59 ± 1.7
CC1(C)[C@H](C(=O)O)N2C(=O)C[C@H]2S1(=O)=O | 4.44 ± 0.8
NC(=S)N/N=C/c1ncccc1N | 8.43 ± 4.5
CC(=O)Oc1ccccc1C(=O)Nc1ncc([N+](=O)[O-])s1 | 3.11 ± 1.7
O=c1oc2ccc(Br)cc2cc1CSc1ncc[nH]1 | 6.6 ± 2.9

same assay, conditions: infection time 6 days; 100 µM

Structure (SMILES) | progeny production [%]
CCN(CC)CCCC(C)Nc1ccnc2cc(Cl)ccc12 (configuration not stated) | 5.16 ± 3.5
C[C@H](c1cccc2ccccc12)N(C)Cc1ccccc1 | 12.4 ± 7.8
Nc1nc(-c2ccccc2)nc2c1ncn2[C@@H]1O[C@H](COS(=O)(=O)NC(=O)c2ccccc2O)[C@@H](O)[C@H]1O | 6.74 ± 3.1
COc1cc(C(C(=O)NC2CCCCC2)N(C(=O)Cc2c[nH]c3ccccc23)c2ccc(C(C)C)cc2)cc(OC)c1OC (configuration not stated) | 7.98 ± 2
Nc1nc(-c2ccccc2)nc2[nH]nc(Nc3ccc(C(F)(F)F)cc3)c12 | 29.5 ± 27
Cc1cccc(C)c1C(=O)Nc1nc(-c2ccccn2)cc2ccccc12 | 6.64 ± 4.7
CC(C)n1cnc2c(NCc3ccccc3)nc(NCc3ccccc3)nc21 | 12.1 ± 7.2
COc1ccc2c(c1)cc(CNC(=O)c1cc3ccccc3o1)n2CC(=O)O | 17.7 ± 17
O=C(O)c1sccc1S(=O)(=O)n1ccc2cc(Br)ccc21 | 8.33 ± 1.2
Cc1onc(-c2ccccc2)c1-c1ccc(S(N)(=O)=O)cc1 | 7.71 ± 5.3
CC#C[C@]1(O)CC[C@H]2[C@@H]3CCC4=CC(=O)CCC4=C3[C@@H](c3ccc(N(C)C)cc3)C[C@@]21C | 14.9 ± 4.7
CC(Oc1ccc(Cl)cc1Cl)C(=O)NCc1ccc2c(c1)OCO2 (configuration not stated) | 14.5 ± 9.6
CCOC(=O)/C=C/[C@H](C[C@@H]1CCNC1=O)NC(=O)[C@@H](CC(=O)[C@@H](NC(=O)c1cc(C)on1)C(C)C)Cc1ccc(F)cc1 | 8.56 ± 4.7
Nc1cnn(C2OC(CO)C(O)C2O)c(=O)n1 (configuration not stated) | 13.1 ± 5.4
O=C(Nc1ncc(Cc2cccc3ccccc23)s1)C1CCCCC1 | 13 ± 5.7
CCCCCCCCCN1C[C@@H](O)[C@H](O)[C@@H](O)[C@@H]1CO | 11.9 ± 5.5
NCC(=O)Nc1ccc(-n2nc(C(F)(F)F)cc2-c2ccc3c(ccc4ccccc43)c2)cc1 | 11.9 ± 7
O=C(c1ccc(F)cc1)N1CCN2C(=O)c3ccccc3C12c1ccccc1 (configuration not stated) | 7.13 ± 5
O=C(Nc1ccccc1)N(Cc1cc(Br)ccc1O)c1ccc(F)cc1 | 17.4 ± 13
Nc1cccc(-c2nc(N)nc(NC3Cc4ccccc4C3)n2)c1 | 20.6 ± 10

Structure (SMILES) | progeny production [%]
NC(=O)c1[nH]c2ccc(S(N)(=O)=O)cc2c1-c1ccccc1 | 6.59 ± 2.8
COc1ccc(C)cc1NC(=O)c1ccc(S(=O)(=O)N2CCCCC2)cc1 | 19.4 ± 16
C[C@@H]1O[C@@H]1P(=O)(O)O | 15.3 ± 13
O=C(c1ccccc1)N1CCN(c2ccccc2NC(=O)C(Cl)(Cl)Cl)CC1 | 12.7 ± 8.6
CN(C)[C@@H]1C(=O)C(C(N)=O)=C(O)[C@@]2(O)C(=O)C3=C(O)c4c(O)c(NC(=O)CN5CCCC5)cc(F)c4C[C@H]3C[C@@H]12 | 6.16 ± 0.72
Nc1nc(F)nc2c1ncn2[C@H]1O[C@@H](CO)[C@H](O)[C@@H]1O | 4.1 ± 1.2
O=C(O)c1ccc(-c2ccc(O[C@H]3O[C@H](CO)[C@@H](O)[C@H](O)[C@@H]3O)cc2)cc1 | 7.21 ± 4.6
O=C(Nc1nnc(-c2ccc(Cl)cc2)o1)c1nc2ccccc2s1 | 6.47 ± 3.5
Nc1nnc(-c2ccc(Cl)cc2)s1 | 16.3 ± 16
Nc1nc2c(ncn2COC(CO)CO)c(=O)[nH]1 | 10.9 ± 4.7
O=C(O)COc1cccc2c1CC[C@](O)(COC(=O)N(c1ccccc1)c1ccccc1)C2 | 15.6 ± 8.1
CCCCc1ccc(-c2cc(C(=O)O)cc(-c3ccc(Cl)cc3)n2)cc1 | 9.87 ± 7.3
O[C@@](Cn1cnnn1)(c1ccc(F)cc1F)C(F)(F)c1ccc(-c2ccc(OCC(F)(F)F)cc2)cn1 | 11.8 ± 2.2
C[C@H](NC(CC(=O)c1ccccc1C(F)(F)F)C(=O)O)c1ccccc1 (some centres not stated) | 5.89 ± 3.9
CC(C)Nc1nc2cc(Cl)c(Cl)cc2n1[C@H]1O[C@@H](CO)[C@H](O)[C@@H]1O | 9.08 ± 2.1
CC[C@@H]1C(=O)OC[C@@H]1Cc1cncn1C | 11.8 ± 11
CC1(C)[C@H](C(=O)O)N2C(=O)C[C@H]2S1(=O)=O | 10.7 ± 7.8
NC(=S)N/N=C/c1ncccc1N | 18.8 ± 12
CC(=O)Oc1ccccc1C(=O)Nc1ncc([N+](=O)[O-])s1 | 10.8 ± 5.3
O=c1oc2ccc(Br)cc2cc1CSc1ncc[nH]1 | 11.1 ± 7.2
